D1 potentiator – Potentiators of Human D1 Dopamine Receptor: qHTS; D(1A) dopamine receptor (Homo sapiens), P21728; HEK293 TREx D1 cells, calcium flux, dopamine EC20 potentiation; potentiation, % at 10 µM; 360,000 tested, 0.036% active; AID 504651, 2011; in the data active means potentiation above about 30%
TRHR ag – qHTS for Small Molecule Agonists and Allosteric Enhancers of Human TRH Receptor: Primary Screen for Agonists; Thyrotropin-releasing hormone receptor (Homo sapiens), P34981; TRHR cells, calcium flux fluo-8, FDSS agonist mode; 360,000 tested, 0.18% active; activation, % at 2 µM
Target sequence (P34981 whole entry, looked up): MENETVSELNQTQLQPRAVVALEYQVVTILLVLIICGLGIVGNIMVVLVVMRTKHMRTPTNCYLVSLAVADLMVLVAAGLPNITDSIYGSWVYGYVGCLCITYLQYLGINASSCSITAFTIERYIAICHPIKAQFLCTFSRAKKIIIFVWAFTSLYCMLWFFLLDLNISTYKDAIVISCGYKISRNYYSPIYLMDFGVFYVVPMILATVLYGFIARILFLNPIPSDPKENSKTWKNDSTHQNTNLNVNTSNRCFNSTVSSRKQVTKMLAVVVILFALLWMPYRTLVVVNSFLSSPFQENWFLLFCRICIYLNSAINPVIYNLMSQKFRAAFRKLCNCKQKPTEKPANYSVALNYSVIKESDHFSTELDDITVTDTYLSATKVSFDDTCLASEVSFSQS
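TRHR-expressing cells, plated overnight in medium with 10% serum, were loaded with fluo-8 calcium dye at room temperature. After a 10 s baseline, library compound was pin-added and calcium release was recorded kinetically (ex 480/em 530) as agonist response.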
D1 agonist – Allosteric Agonists of the Human D1 Dopamine Receptor: qHTS; D(1A) dopamine receptor (Homo sapiens), P21728; HEK293 T-REx D1 cells, calcium flux, agonist mode; activation, % at 2 µM; 360,000 tested, 1% active; AID 504660, 2011
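Tetracycline-induced HEK293 TREx D1 cells, force-coupled to calcium signalling, were dye-loaded with a no-wash calcium kit. Compound was pin-added after a 10 s baseline. Fluorescence was read kinetically at 1 cycle/s for 180 s, with calcium rises flagged as agonism.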
D1 antag – Antagonist of Human D 1 Dopamine Receptor: qHTS; D(1A) dopamine receptor (Homo sapiens), P21728; HEK293 TREx D1 cells, calcium flux, dopamine EC80; hits give low values; activity change, negative = inhibition, % at 10 µM; AID 504652, 2011; 360,000 tested, 3.2% active; in the data active means activity change below about -30%
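Antagonism measured as reduced calcium response to an EC80 dopamine addition following 180 s compound pre-read; cells were inducible HEK293 Trex D1 plated overnight at 30 C, read kinetically at 1 cycle/sec.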
TRHR PAM – qHTS for Small Molecule Agonists and Allosteric Enhancers of Human TRH Receptor: Primary Screen for Enhancers. TRHR cells, fluo-8 calcium fluorescence, EC20 TRH enhancement. enhancement, % at 2 µM. 360,000 tested, 0.66% active; in the data active means enhancement above about 30%
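Enhancer read-out: after compound pinning and an initial kinetic agonist-mode read, an EC20 of TRH (10 nM final) was injected and fluo-8 calcium signal (Ex 480/Em 530) followed at 1 s/cycle for 100 cycles in TRHR-expressing cells.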
Of the large screens only hits and unclear results are named; the others gave an inactive call; ! = a repeat was not active. Compounds with a hit are over-represented: about 4.6% of the library has one in this group of screens. Unless noted, no stated cut-off is given here; in the data, active means activation above about 30%; inactive means the rest.

CCC(=O)N1CCc2cc(S(=O)(=O)NCCC(=O)Nc3ccc(OC)cc3)ccc21	none
COc1ccc(C(=O)O)cc1NC(=S)NC(=O)CSc1ccc(Cl)cc1	D1 antag -74
O=C(c1cccc(S(=O)(=O)N2CCOCC2)c1)N(CCO)Cc1ccccc1	D1 antag -33
Cc1ccc(OCCN2CCN(c3nc(NCc4ccco4)c4ccccc4n3)CC2)cc1	D1 antag -33
COc1ccc(OC)c(CNc2ccc([N+](=O)[O-])cc2C)c1	D1 antag -37
COc1ccc(C(=O)CSc2nnc(-c3cc(C)on3)o2)cc1	none
Cc1ccc(-c2nc3ccccc3n2C)o1	none
Nc1ccc2c(c1)OC1(CCCC1)O2	D1 antag -37
COc1ccccc1N(CC(=O)NCCSCc1ccc(C)cc1)S(=O)(=O)c1ccccc1	D1 antag -32
CCN(CC)CCCNC(=O)c1ccc2c(c1)N(Cc1c(F)cccc1Cl)C(=O)c1ccccc1S2	D1 agonist 45
COc1ccc(CCNC(=O)c2cc(S(=O)(=O)N(C)c3ccccc3)ccc2Cl)cc1	D1 antag -56
COc1ccc(F)cc1COc1nc(C)nc2ccccc12	none
Cc1ccnc(NC(=O)COC(=O)C23CC4CC(CC(C4)C2)C3)n1	none
COc1ccc(NC(=O)C2CCN(C(=O)N3CCOc4ccccc43)CC2)cc1	none
CCc1nnc(NC(=O)CSc2ncnc3c2oc2ccccc23)s1	none
CN(C)c1ccc(C2C=C(c3ccc(Cl)cc3OC(F)F)Nc3ncnn32)cc1 (stereo unspecified)	D1 agonist 41
COCCNC(=O)CN(c1cc(C(F)(F)F)ccc1Cl)S(C)(=O)=O	none
Cc1cccc(C[C@H](C(=O)O)N2C(=O)c3ccc(C(=O)O)cc3C2=O)c1	D1 antag -32
O=C1c2cccnc2C(Nc2ccc(S(=O)(=O)N3CCCCC3)cc2)N1Cc1ccccc1 (stereo unspecified)	none
FC(F)C(F)(F)Oc1cccc(-c2n[nH]c(=S)n2Cc2ccccc2)c1	D1 antag -40
CCOc1ccc(S(=O)(=O)Nc2ccc(C(=O)N3CCCC3)cc2)cc1	none
CCCC(=O)N1CCN(c2ccc(NC(=O)c3ccc(Br)o3)cc2)CC1	D1 antag -43.0
Cn1nccc1C(=O)Nc1sc2c(c1C#N)CCCC2	none
CCOC(=O)N1CCN(c2nc3c(C)cccn3c(=O)c2C=O)CC1	none
Cc1ccc(-c2[nH]c3cc(C(N)=O)ccc3c(=O)c2O)cc1	D1 antag -36
O=C(CCOc1cccc(Br)c1)NNC(=O)COc1ccc(F)cc1	none
O=c1cc(O)c2c(=O)[nH]c(=O)n(-c3ccccc3)c2[nH]1	TRHR PAM 33
CN(C)c1ccc(/C=C/C(=O)c2cccnc2)cc1	TRHR ag 95.4, D1 agonist 175.6
CC(C)C1(CCNC(=O)c2cccs2)CCOC(C)(C)C1 (stereo unspecified)	none
CN(C)Cc1c(O)ccc2cc(-c3nc4ccccc4n3C)c(=O)oc12	TRHR PAM 40
Cc1ncc(CO)c2c1Oc1nc(-c3ccc(F)cc3)nc(SCC(=O)N3CCCCC3)c1C2	none
COc1ccc(C(=O)/C=C/c2ccccc2)c(OC)c1	none
COc1ccc(Br)cc1CN1CCCC(C(=O)N2CCCCC2)C1 (stereo unspecified)	none
O=C(Nc1cc(Cl)cc(Cl)c1)c1coc(=O)c(Br)c1	D1 agonist 37, D1 antag -46
O=C(Nc1ccc(Br)cc1)c1cc(S(=O)(=O)N2CCc3ccccc32)ccc1F	D1 antag -50
COc1ccc(C2=C/C(=C\c3ccccc3OC(C)=O)C(=O)O2)cc1	D1 agonist 54
O=C(CCl)Nc1cccc2ncccc12	none
COc1ccc(NS(=O)(=O)c2ccc3c(c2)CCCN3C(=O)C2CCC2)cc1OC	D1 antag -42.2

Source: PubChem (National Center for Advancing Translational Sciences (NCATS))
